Drawing on PubChem BioAssay (NCI), this text covers growth inhibition for 40 compounds.

The structures appear in SMILES notation. Compounds without any hit were thinned out: in the full panel of roughly 79,000, 15% have a hit. Calls of active or inactive are those of the source. Rule as the data show it: active = growth inhibition above about 70%; inactive = the rest.

The experiment is described as follows: NCI Yeast Anticancer Drug Screen. Data for the mec2-1 strain (AID 157). The settings on record: S. cerevisiae mec2-1 strain, at 5.0 µM (retest, dose inferred, filed as 0.5), active compounds read high. The method in brief:
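Test agents were screened against the mec2-1 yeast strain, with defined DNA repair or cell cycle alteration. Growth was scored as inhibition against vehicle-only controls.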
In the case of `O=[N+]([O-])c1cc[n+]([O-])c2ccccc12`, the growth inhibition is 100% (active).

`COc1c[c]([Hg][O]C(C)=O)c(OC)c(NC(=O)CC(C)=O)[c]1[Hg][O]C(C)=O`: the growth inhibition was 99% (active).

Regarding `CN(C)c1ccc(C2N(Cc3ccc(N(CCCl)CCCl)cc3)CCCN2Cc2ccc(N(CCCl)CCCl)cc2)cc1`, the growth inhibition was -18% (inactive).

As for `CC(=O)c1ccc(-[n+]2c(C)cc(-c3ccccc3)cc2C)cc1`, the growth inhibition was -1% (inactive).

`[O]=[Sb]([OH])([OH])[c]1ccc(NC2OC(CO)C(O)C(O)C2O)cc1` (stereo not given): the growth inhibition is 0% (inactive).

On to `CCC1CN1P(=O)(Oc1ccccc1)N1CC1CC` (stereo not given), for which the growth inhibition was -1% (inactive).

As to `CCN(CC)CC(=O)c1cc2ccccc2c2ccccc12`, the growth inhibition was 14% (inactive).

Regarding `O=C1CCCC1Cl` (stereo not given), the growth inhibition is -2% (inactive).

In the case of `N#C[S-].[La+3].c1ccc(-c2ccccn2)nc1.c1ccc(-c2ccccn2)nc1.c1ccc(-c2ccccn2)nc1`, the growth inhibition was 41% (inactive).

`O=c1s[se]c2ccccc12`: the growth inhibition was 13% (inactive).

For the compound `O=C(CCl)Nc1ccc(Cl)cc1`, the growth inhibition is 1% (inactive).

For the compound `O=C1N[C@H]2[C@H](O)[C@H](O)[C@@H](O)[C@H](O)[C@@H]2c2cc3c(c(O)c21)OCO3`, the growth inhibition is 19% (inactive).

As to `O=C(Nc1n[c]([Hg][Cl])[c]([Hg][Cl])s1)OCc1ccccc1`, the growth inhibition is 99% (active).

As for `CC[C@@]1(O)C[C@H](OC2CC(N(C)C)C(O)C(C)O2)c2c(cc3c(c2O)C(=O)c2c(O)ccc(O)c2C3=O)[C@H]1C(=O)OC` (stereo not given in full), the growth inhibition was 77% (active).

Consider `CCCCCc1cc(O)c(CCCC)c(O)c1`, for which the growth inhibition is -39% (inactive).

In the case of `NC(=O)/C=C/c1ccc([As]=O)cc1` (stereo not given), the growth inhibition is 1% (inactive).

As for `O=[N+]([O-])c1cccc(SC(Cl)(Cl)Cl)c1`, the growth inhibition is 40% (inactive).

For `COc1cc(/C=C(/C)[N+](=O)[O-])ccc1O`, the growth inhibition was 13% (inactive).

`CCC[CH2][Sn]1([CH2]CCC)[O]CC(CN2CCOCC2)[O]1` (stereo not given): the growth inhibition is 17% (inactive).

Regarding `O=C1CN2CCCCC2CN1` (stereo not given), the growth inhibition was -43% (inactive).

Regarding `CCC[CH2][Sn]([CH2]CCC)([O]C(=O)CCC(C)=O)[O]C(=O)CCC(C)=O`, the growth inhibition is 80% (active).

Regarding `C[CH2][Sn]([F])([CH2]C)[CH2]C`, the growth inhibition was 6% (inactive).

For the compound `CN(C)CCBr`, the growth inhibition is 16% (inactive).

For `O=[N+]([O-])c1ccc2c3c(cccc13)CC2`, the growth inhibition was 3% (inactive).

In the case of `CC1=CC2CC(C)=C(CC[C@]3(C)CC[C@H]([C@@H](C)C(=O)O)OO3)C(C)(C)C2CC1` (stereo not given in full), the growth inhibition is 59% (inactive).

Take `ClC(CN1CCCCC1)C(Cl)c1ccccc1` (stereo not given): the growth inhibition is 2% (inactive).

In the case of `CCOC(=O)c1ccc(N=Cc2ccc(N(CCCl)CCCl)cc2C)cc1`, the growth inhibition was 13% (inactive).

Take `CN=C(N)N/N=C(\C)c1ccc2sc3ccc(/C(C)=N/NC(N)=NC)cc3c2c1`: the growth inhibition was -4% (inactive).

Consider `c1cc2n[pH]nc2cn1` (stereo not given), for which the growth inhibition was -3% (inactive).

Regarding `O=[N+]([O-])c1ccc(Br)c([N+](=O)[O-])c1`, the growth inhibition was 7% (inactive).

For `O=C(CBr)NC1CCCCC1`, the growth inhibition was 4% (inactive).

For the compound `CC(C)C12C=C3CCC4C(C)(C(=O)O)CCCC4(C)C3(CC1)OO2` (stereo not given), the growth inhibition is -1% (inactive).

For `IC(I)=C(I)I`, the growth inhibition was 100% (active).

For the compound `Clc1ccc2c(c1)C(c1ccccc1Cl)=NCC(SCCN1CCOCC1)=N2`, the growth inhibition is 29% (inactive).

On to `CCOP(=O)(OCC)/C(C#N)=C/c1ccc(Br)cc1`, for which the growth inhibition is -14% (inactive).

For `Cc1ccc(C(=O)C2C(c3ccccc3)N2C2CCCCC2)cc1` (stereo not given), the growth inhibition is -8% (inactive).

With `CN(C)c1ncnc2c1ncn2C1OC(CO)C2NP(=O)(N(CCCl)CCCl)OC21` (stereo not given), the growth inhibition is -3% (inactive).

As to `Nc1nc(N)c(-c2ccc(Cl)c(Cl)c2)c(CCc2ccc(CNC(=O)c3cccc(S(=O)(=O)F)c3)cc2)n1`, the growth inhibition was -1% (inactive).

On to `C[CH2][Pb]([CH2]C)([CH2]C)[O]C(=O)COc1ccc(Cl)cc1Cl`, for which the growth inhibition is 14% (inactive).

As to `O=C(OCC(CCl)OC(=O)C(Cl)(Cl)Cl)C(Cl)(Cl)Cl` (stereo not given), the growth inhibition was 12% (inactive).
